Here are results for 37 compounds from PubChem BioAssay (NCATS).

Records with an inconclusive call do not appear. Entries that show only a call come without a potency. Calls of active or inactive are those of the source. Calls follow the shape of the dose curve; as a rule, active = well fitted cell-killing curve with a large enough effect; inconclusive = small, poorly fitted or top-dose-only effect, or effect the other way; inactive = no such curve, though single readings can be large or run the other way.
Potency is read from the fitted curve at half-maximal effect.

The nature of this assay: qHTS of pediatric cancer cell lines to identify multiple opportunities for drug repurposing: Confirmatory screen for NB-EBc1 cells (AID 1347115).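 Also: cells exposed to compound for 48 h before the viability read; nearly all actives have a fitted effect of over 45% in size.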 Particulars: NB-EBc1 neuroblastoma cells, viability (cytotoxicity); series mostly up to 45.9 µM. An excerpt:
Drug repurposing or repositioning has been offered as a strategy for drug development in oncology programs. This approach has special potential for childhood cancers and other rare or orphan diseases, where the expected return on new drug development has been a disincentive to pharmaceuticals.
In this project we exploit the poly-pharmacology of drugs to discover new indications via phenotypic screening of a panel of 19 well-characterized cell lines derived from solid tumors seen in children and adolescents. The goal is to identify approved drugs with previously unrecognized anticancer properties that has the potential to reveal new mechanisms and biological processes involved in carcinogenesis or drug resistance. We employed a titration-based paradigm (quantitative high-throughput screening or qHTS), where all compounds were tested at multiple concentrations for their effect on cell viability. Concentration-response curves (CRCs) were derived directly from the primary screen, and both potency and efficacy values were used to identify compounds with robust bioactivity profiles. We screened the NIH Chemical Genomics Center (NCGC) Pharmaceutical Collection (NPC) and Mechanism Interrogation Plate (MIPE) small molecule collections of approved and investigational compounds against these cell lines; and measured metabolically active cells after 48 hours of compound treatment as a proxy for cell viability.
Assay Submitter: Nathalia J. Martinez, National Center for Advancing Translational Sciences, National Institutes of Health, Rockville, MD, USA; email: natalia.martinez@nih.gov
[1] Shen, M et al. Quantitative high-throughput phenotypic screening of pediatric cancer cell lines identifies multiple opportunities for drug repurposing. Oncotarget 2017 Dec 19;9(4):4758-4772. PMID 29435139.
The cells were obtained from University of North Carolina (UNC), Pediatric Preclinical Testing Program (PPT), and Coriell Institute (CI).
qHTS cell viability assay:
Cells were assayed in growth media at a density of 500-1,000 cells/well. Five microliters of cells were dispensed into 1,536-well, white, solid-bottom, TC-treated plates (Greiner Bio One) using a multidrop dispenser and incubated at 37 degrees C, 5% CO2, under a humidified atmosphere for 5 hours. Twenty-three nanoliters of compounds and controls (neutral control DMSO or positive control bortezomib at final concentration of 2.3 µM) were subsequently transferred by Kalypsys pintool. For primary screens, the MIPE collection was tested at 11-point dilutions (final concentrations range from 0.78 nM to 46 µM) and the NPC collection at 8-point dilutions (final concentrations range from 0.59 nM to 46 µM). Compounds tested in follow-up screens were assayed at 11-point dilutions. Cells were incubated for 48 hours, followed by addition of 3 µL of CellTiter-Glo (Promega). After a 15 min incubation at room temperature, samples were analyzed for luminescence intensity using a ViewLux High-throughput CCD imager equipped with clear filters.
For the compound `O=C(O)c1ccc(-c2c[nH]c3ncc(-c4ccccc4)cc23)cc1C1CCCC1`, the Potency result was “inactive”.

Turning to `COc1ncc(-c2ccc3nccc(-c4ccnnc4)c3c2)cc1NS(=O)(=O)c1ccc(F)cc1F`, the Potency is 8.27 µM (active).

Consider `CC1(C)S[C@H]2[C@H](NC(=O)[C@@H](N)c3ccc(O)cc3)C(=O)N2[C@@H]1C(=O)O`, for which the Potency entry was “inactive”.

In the case of `CC[C@]1(O)C[C@@H]2CN(CCc3c([nH]c4ccccc34)[C@@](C(=O)OC)(c3cc4c(cc3OC)N(C=O)[C@@H]3C45CCN4CC=C[C@](CC)([C@H]45)[C@@H](OC(C)=O)[C@]3(O)C(=O)OC)C2)C1` (some centres not stated), the Potency entry is “inactive”.

For the compound `O=C1NC(=O)C(=Cc2ccc3c(c2)OC(F)(F)O3)S1`, the Potency result was “inactive”.

For the compound `CC1(C)CCC[C@@]2(C)[C@@H]1CC[C@@]1(C)OC(=O)C[C@H]21`, the Potency entry was “inactive”.

In the case of `CC[C@@H]1C=C(C)C[C@H](C)C[C@H](OC)[C@H]2O[C@@](O)(C(=O)C(=O)N3CCCC[C@@H]3C(=O)O[C@H](C(C)=C[C@@H]3CC[C@H](Cl)[C@H](OC)C3)[C@H](C)[C@@H](O)CC1=O)[C@H](C)C[C@H]2OC`, the Potency was 23.3 µM (active).

Regarding `COc1cccc(-c2cc(=O)c3ccccc3o2)c1N`, the Potency entry was “inactive”.

For the compound `CC(=O)Oc1cc2c(s1)CCN(C(C(=O)C1CC1)c1ccccc1F)C2` (configuration not stated), the Potency entry is “inactive”.

Consider `OC[C@H]1O[C@@H](n2cnc3c2NC=NC[C@@H]3O)C[C@H]1O`, for which the Potency result was “inactive”.

With `CCCCCCCCCCCC1=C(O)C(=O)C=C(O)C1=O`, the Potency result was “inactive”.

With `N[C@@]1(C(=O)O)CS(=O)(=O)[C@H]2[C@H](C(=O)O)[C@H]21`, the Potency entry was “inactive”.

With `Nc1ncnc2c1ncn2[C@@H]1O[C@@H](CO)[C@H](O)[C@H]1O`, the Potency entry was “inactive”.

As to `CO[C@H]1C(=O)[C@]2(C)[C@@H](OC)C[C@H]3OC[C@@]3(OC(C)=O)[C@H]2[C@H](OC(=O)c2ccccc2)[C@]2(O)C[C@H](OC(=O)[C@H](O)[C@@H](NC(=O)OC(C)(C)C)c3ccccc3)C(C)=C1C2(C)C`, the Potency result was “inactive”.

For `O=c1[nH]cnc2c1ncn2[C@H]1CC[C@@H](CO)O1`, the Potency result was “inactive”.

As to `NS(=O)(=O)c1cccc2c1C(=O)c1cccc(O)c1C2=O`, the Potency result was “inactive”.

For the compound `CN[C@@H](C)C(=O)N[C@H]1CN(C(=O)CC(C)C)CC[C@H]2CC[C@@H](C(=O)NC(c3ccccc3)c3ccccc3)N2C1=O`, the Potency result was “inactive”.

As to `Cc1nnc(C(C)C)n1C1C[C@H]2CC[C@@H](C1)N2CC[C@H](NC(=O)C1CCC(F)(F)CC1)c1ccccc1` (some centres not stated), the Potency is 7.37 µM (active).

`Cc1cc(OCCCc2c(C(=O)O)n(Cc3cccnc3)c3c(-c4c(COc5ccc(N6CCN([S+](C)(=O)[O-])CC6)cc5)nn(C)c4C)cccc23)cc(C)c1Cl`: the Potency entry was “inactive”.

Regarding `COc1ccc(-c2coc3cc(O)cc(O)c3c2=O)cc1`, the Potency result was “inactive”.

Regarding `CC(=O)Nc1ccc([C@H](C)C(=O)Nc2ncc(C(C)C)s2)cc1`, the Potency result was “inactive”.

Take `CC(=NNC(=S)N1CCC1)c1ccccn1`: the Potency entry was “inactive”.

Regarding `CNC1CCC(N(Cc2cccc(-c3ccncc3)c2)C(=O)c2sc3c(F)ccc(F)c3c2Cl)CC1` (configuration not stated), the Potency result is “inactive”.

`COc1cc(N2CCC(N3CCN(C)CC3)CC2)ccc1Nc1ncc(Cl)c(Nc2ccccc2S(=O)(=O)C(C)C)n1`: the Potency is 14.7 µM (active).

For `Oc1ccc(C2CCN(c3ccnc4ccccc34)CC2)cc1O`, the Potency is 14.7 µM (active).

On to `C=C1C(=O)[C@@]23C(CC[C@@H]1[C@H]2O)[C@@]12CO[C@]3(O)[C@@H](O)[C@@H]1C(C)(C)CC[C@@H]2O` (some centres not stated), for which the Potency was 8.27 µM (active).

Consider `O=C(O)CCC1CCC(c2cc(F)ccc2F)(S(=O)(=O)c2ccc(Cl)cc2)CC1` (configuration not stated), for which the Potency entry was “inactive”.

On to `NC1=N[C@@]2(c3cc(NC(=O)c4ccc(F)cn4)ccc3F)COC[C@@H]2CS1`, for which the Potency result was “inactive”.

In the case of `CO[C@H]1C[C@@H]2CC[C@@H](C)[C@@](O)(O2)C(=O)C(=O)N2CCCC[C@@H]2C(=O)O[C@H]([C@H](C)C[C@@H]2CC[C@H](OCCO)[C@H](OC)C2)CC(=O)[C@H](C)C=C(C)[C@@H](O)[C@@H](OC)C(=O)[C@H](C)C[C@H](C)C=CC=CC=C1C`, the Potency result is “inactive”.

With `CC(=O)O[C@]1(C(C)=O)CC[C@@H]2[C@@H]3C[C@H](C)C4=CC(=O)CC[C@]4(C)[C@H]3CC[C@@]21C`, the Potency result is “inactive”.

In the case of `O=C1C(Cl)=C(NCCN2CCOCC2)C(=O)c2ncccc21`, the Potency is 5.85 µM (active).

On to `CN(C)C1CCN(C(=O)c2ccc(NC(=O)Nc3nc(N4CCOCC4)nc(N4CCOCC4)n3)cc2)CC1`, for which the Potency is 16.5 µM (active).

For `O=C1c2ccccc2-[n+]2ccc3c([nH]c4ccccc43)c21`, the Potency is 2.61 µM (active).

For the compound `CC=C(C)C(=O)O[C@H]1C(C)=C[C@]23C(=O)[C@@H](C=C(CO)[C@@H](O)[C@]12O)[C@H]1[C@@H](C[C@H]3C)C1(C)C`, the Potency entry was “inactive”.

With `CCc1ccc(OCc2ccccc2C(=O)Nc2ccc3nc(C)cc(N)c3c2)cc1`, the Potency is 8.27 µM (active).

In the case of `Cc1[nH]c(C=C2C(=O)Nc3ccc(S(=O)(=O)Cc4c(Cl)cccc4Cl)cc32)c(C)c1C(=O)N1CCC[C@H]1CN1CCCC1`, the Potency result was “inactive”.

`CC(C)(C(=O)NCC(F)(F)C(F)(F)F)C(=O)N[C@@H]1C(=O)Nc2ccccc2-c2ccccc21`: the Potency result is “inactive”.
